# Test results reported in the supplement of paper PMC6555819.
# What was measured:
# Test in all cases: PBM binding z-score (relative to random genomic background probes); higher = stronger binding; sequences stand for … in GC…GCGATTGACAGCGTAGAATGAAGG
# [1] = test system: PPARg:RXRa DBDmut IVT, anti-RXR (DBD mutation: RXRa K156A/R161A, NR concentration 270 nM, RXRa partner concentration 90 nM)
# Summary of the method: (§1)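 For binding z-scores, the reference was random background probes on custom Agilent 4×180K protein-binding microarrays. These arrays were incubated 1 h with ligand-free nuclear receptor dimers in PBS pH 7.4, 2% milk, 0.02% Triton X-100, 1 mM DTT, 0.2 mg/mL BSA and 0.4 mg/ml salmon testes DNA. Fluorescence was scanned after antibody detection of each partner (one per run) and regression-normalized.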
# [2] = test system: PPARg:RXRa IVT, anti-PPARg (NR concentration 270 nM, RXRa partner concentration 90 nM)
# Summary of the method: as §1
# [3] = test system: PPARg DBDmut:RXRa IVT, anti-PPARg (DBD mutation: PPARg1 K132A/R137A, NR concentration 270 nM, RXRa partner concentration 90 nM)
# Summary of the method: as §1
# [4] = test system: PPARg DBDmut IVT, anti-PPARg (DBD mutation: PPARg1 K132A/R137A, NR concentration 270 nM)
# Summary of the method: as §1
# [5] = test system: PPARg homodimer (NR concentration 180 nM)
# Summary of the method: as §1
# [6] = test system: PXR:RXRa (NR concentration 270 nM, RXRa partner concentration 90 nM)
# Summary of the method: as §1
# [7] = test system: PXR homodimer (NR concentration 270 nM)
# Summary of the method: as §1
# [8] = test system: RARa:RXR (NR concentration 270 nM, RXRa partner concentration 90 nM)
# Summary of the method: as §1
# [9] = test system: RARa homodimer (NR concentration 270 nM)
# Summary of the method: as §1
# [10] = test system: RARb:RXRa (NR concentration 270 nM, RXRa partner concentration 90 nM)
# Summary of the method: as §1
Sequence,PBM binding z-score [1],PBM binding z-score [2],PBM binding z-score [3],PBM binding z-score [4],PBM binding z-score [5],PBM binding z-score [6],PBM binding z-score [7],PBM binding z-score [8],PBM binding z-score [9],PBM binding z-score [10]
AGTATTAGTTGACTTAGGGCAACCGATACGACGC,-0.0999,0.548,0.229,1.16,0.56,0.237,0.692,0.353,1,1.12
ACTATTAGTTGCCTTAGGGCAACCGATACGACGC,-0.0728,0.674,0.726,0.896,0.221,0.335,-0.148,0.576,0.282,0.771
CCGACTCGGGCATAAGGTTACCATAAGCCAGCCC,0.661,-0.167,-1.02,-2,0.278,0.0235,-0.204,0.884,-0.315,1.36
CTCGAAAGGTCGTGCTAAGGTGAGTATACCAAAC,0.626,2.19,0.542,0.415,2.51,3.71,0.449,5.09,0.258,4.05
CCTGCTAGGACATGGTCAGCTAATCTACAGTATG,0.152,-0.597,-0.458,-0.543,-0.902,-0.794,-0.746,-0.925,-0.734,0.0895
AGTAAAAGTTCATCTAGGTAACGTAAGATATGCT,0.423,2.83,1.21,1.83,2.75,4.52,3.57,3.39,1.46,4.72
CCGACTGGGGCAAGGGTTACCATACTCAGTACGA,3.17,4.93,-0.628,-1.19,0.0321,0.443,-0.412,1.53,-0.348,1.57
AGAACGAGGGCAATGAGTCGATAGCACGGGTGGC,3.4,2.38,-0.0536,-0.236,-0.174,0.0741,0.415,-0.0854,-0.378,1.9
TACCCTAGGTCAGATCGGGCCAGTATACGCTATA,0.709,2.17,0.146,-0.236,0.849,1.37,-0.0848,1.8,0.123,3.19
TCTTGTAGTTCAATAGAGGTTAAGAAAGTGCGCT,1.53,0.937,0.563,1.1,1.14,4.2,1.73,2.4,0.814,2.22
GGATATAGGTAATACAAGGTGAAAGTCCGATTGT,5.48,5.34,1.29,1.44,1.17,1.02,0.527,2.01,1.8,0.806
CCTACTGGGGCAGAAAGGTTACCATACCATCCGG,3,4,0.246,-0.987,1.63,0.791,-0.188,1.85,0.396,1.87
CCGACTGGGGCAAGGTTACAATAACGCACAGCCA,3.2,3.29,-0.578,-1.14,0.441,0.333,-0.113,0.945,0.189,1.38
CCTTACGGGTCACTGACAGGTTATATCATTTGGA,3.09,3.76,1.37,0.355,2.85,3.69,0.432,4.84,0.665,4.08
TAGACTAGGTCATGGGCCAGTATACCACGCGAAC,5.98,6.8,1.6,0.962,1.38,1.04,0.462,2.1,0.407,3.49
CGTACTGGGCCATCAGGTCATTGATATCAACGTT,5.01,4.86,0.473,-0.333,1.12,1.67,0.831,1.88,-0.122,1.93
ACTAGCAGGCCAAGTTTGGGTTACTCAAACAAAG,0.764,0.439,-1.56,-0.888,-0.611,-0.324,-0.543,0.00564,-0.953,0.389
ACTTACGGGTCAACTAGGTTATAGCACGCGTATA,3.88,4.98,1.29,1.61,2.6,4.26,0.766,4.91,1.54,4.36
GATACAGGGTCAGCTAGAGGCCAGAATATGGAAA,0.991,2.56,-0.253,-0.217,2.63,3.24,0.115,4.04,0.657,4.02
CCTTCTGGGCCAAAGGTCATTGATTCCAATGCTC,5.17,6.5,0.508,0.533,2.95,5.52,1.51,6.29,0.576,4.44
GGAACGAGGCCAAGTTGATAGCAGAGTTTGATGG,1.98,0.981,-1.22,-0.68,-0.613,-0.452,0.241,-0.778,-0.416,1.36
ACTAGTTGGTCAGCTGAGGTCACTCACAATTCGG,1.45,2.35,0.323,0.891,1.61,4.97,1.53,3.69,0.562,3.34
CTCGAAAGGTCGGTTGAGGTGAGTATACGGATAA,-0.0424,0.699,0.597,-0.651,0.927,3.19,-0.354,3.13,0.103,2.98
TCTGCTAGATCAACGATGGTCAGCTAATCTGCTA,0.608,-0.401,-0.179,-0.566,-1.56,-0.434,-1.18,-0.57,-1.3,-0.346
